The source of these data is PubChem BioAssay (EPA / NIEHS).

Active and inactive are the calls of the source. How the source made its calls: active means hit-call score of the fitted dose curve at least 0.9, where 1 is the maximum; inactive means score below 0.9.

The experiment can be described thus: CCTE_Harrill_HTTr_Apoptosis_MCF7: CCTE's 6-hour Apoptosis Assessment for the High-Throughput Transcriptomics (HTTr) Platform, in MCF-7 cells cultured in DMEM + 10% fetal bovine serum, Harrill Lab (AID 2284011). The essentials: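 MCF-7 (DMEM + 10% FBS), 384-well; 8-pt dilution series, 6 h chemical exposure; caspase-3/7 activation via CellEvent Caspase 3/7 Green, HCI; bidirectional fit vs DMSO.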
Turning to `Cc1ccc([N+](=O)[O-])cc1N`, the outcome was inactive.
Regarding `C=C(C)C1CC=C(C)CC1` (stereo not drawn), the outcome was inactive.
On to `CCCCOCCOC(=O)COc1ccc(Cl)cc1Cl`, for which the result was inactive.
For the molecule `O=C(O)/C=C/c1ccccc1`, the outcome was inactive.
Take `CC(C)=CCl`: the result was inactive.
Consider `N#Cc1ccc(C2CCCc3cncn32)cc1` (stereo not drawn), for which the result was inactive.
For the molecule `Oc1c(Cl)cc(Cl)c(Cl)c1Cl`, the outcome was inactive.
Under `CC=CC(=O)OCC(C)C` stands “inactive”.
Under `COC(=O)C=Cc1ccccc1` stands “inactive”.
Take `C=CCCCCCCCCC=O`: the result was inactive.
The entry for `CC(=O)OCCc1ccccc1` is “inactive”.
Turning to `CC(C)CO`, the result was inactive.
Take `CC(=O)c1ccccc1O`: the outcome was inactive.
As for `COC(Cc1ccccc1)OC`, the result was inactive.
For `CC(C)[N+](C)(CCOC(=O)C1c2ccccc2Oc2ccccc21)C(C)C`, the outcome was inactive.
As for `CC(=O)OC/C=C(/C)CCC=C(C)C`, the outcome was inactive.
Regarding `CCCCCCCCCCCCC`, the outcome was inactive.
As to `CC(=O)CCC1=C(C)CCCC1(C)C`, the result was inactive.
For `CCCCC1C(=O)N(c2ccccc2)N(c2ccccc2)C1=O`, the outcome was inactive.
Under `C=C(C)[C@@H]1CC=C(C)CC1` stands “inactive”; under `O=C(O)C1CCC(C(=O)O)CC1` (stereo not drawn), “inactive”; under `CCCc1ccc(O)c(OC)c1`, “inactive”.
`CC(C)(O)Cc1ccccc1`: the outcome was inactive.
As for `CC(C)(CO)C(O)C(=O)NCCCO` (stereo not drawn), the result was inactive.
For `O=C(OCc1ccccc1)c1ccc(O)cc1`, the result was inactive.
On to `CC(=O)c1ccc(S(=O)(=O)NC(=O)NC2CCCCC2)cc1`, for which the result was inactive.
With `C=C[C@@]1(C)CC(=O)[C@]2(O)[C@@]3(C)[C@@H](O)CCC(C)(C)[C@@H]3[C@H](O)[C@H](OC(C)=O)[C@@]2(C)O1`, the outcome was inactive.
For `CC(C)(C)NC(=O)[C@H]1CC[C@H]2[C@@H]3CC[C@H]4NC(=O)C=C[C@]4(C)[C@H]3CC[C@]12C`, the outcome was inactive.
